# Measured values: PubChem BioAssay (NCI)
# Compounds without any hit were thinned out: in the full panel of roughly 83,000, 20% have a hit.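 Step 1: grow cells in 96-well plates. Step 2: add test compound at a single concentration. Step 3: incubate 48 h. Step 4: record percent growth.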 A number with no mark means an inactive call. Activity calls are given as the source filed them. The calls were made as follows: active = growth percent below 10; inactive = the rest.
# How the values were obtained:
# Assay in all cases: NCI-60 one-dose screen, 48 h (100 = growth as untreated, 0 = no growth, -100 = all killed)
# Settings in all cases: 10 µM unless noted
# SK-MEL-2 melanoma = system: SK-MEL-2 melanoma
# EKVX NSCLC = system: EKVX NSCLC
# SN12C renal = system: SN12C renal
# UO-31 renal = system: UO-31 renal
# TK-10 renal = system: TK-10 renal
# ACHN renal = system: ACHN renal
# CAKI-1 renal = system: CAKI-1 renal
# A498 renal = system: A498 renal
# CCRF-CEM leukemia = system: CCRF-CEM leukemia
# MOLT-4 leukemia = system: MOLT-4 leukemia
# SR leukemia = system: SR leukemia
# RPMI-8226 leukemia = system: RPMI-8226 leukemia
# OVCAR-8 ovarian = system: OVCAR-8 ovarian
# OVCAR-5 ovarian = system: OVCAR-5 ovarian
# OVCAR-4 ovarian = system: OVCAR-4 ovarian
# SK-OV-3 ovarian = system: SK-OV-3 ovarian
# IGROV1 ovarian = system: IGROV1 ovarian
# OVCAR-3 ovarian = system: OVCAR-3 ovarian
# HS 578T breast = system: HS 578T breast
# NCI/ADR-RES ovarian = system: NCI/ADR-RES ovarian
Compound,growth (SK-MEL-2 melanoma),growth (EKVX NSCLC),growth (SN12C renal),growth (UO-31 renal) [%],growth (TK-10 renal),growth (ACHN renal),growth (CAKI-1 renal),growth (A498 renal),growth (CCRF-CEM leukemia),growth (MOLT-4 leukemia),growth (SR leukemia),growth (RPMI-8226 leukemia),growth (OVCAR-8 ovarian),growth (OVCAR-5 ovarian) [%],growth (OVCAR-4 ovarian),growth (SK-OV-3 ovarian) [%],growth (IGROV1 ovarian),growth (OVCAR-3 ovarian),growth (HS 578T breast) [%],growth (NCI/ADR-RES ovarian)
COc1ccc(Oc2nc(Nc3ccc(N4CCOCC4)cc3)ncc2NC(=O)Nc2cc(OC)cc(OC)c2)cc1,17.8%,73.1%,-12.7% (active),47.8,28.4%,17.4%,16.3%,9.34% (active),65%,36.8%,50.7%,54.3%,18.4%,60.9,54.5%,57.4,37.8%,18.3%,36.2,80.8%
O=C(CCCCCCN1CC(=O)N2[C@H](c3ccc(Br)cc3)c3[nH]c4ccccc4c3C[C@@H]2C1=O)NO,60.3%,56.7%,56.6%,58.8,40.6%,72.3%,51.5%,67.4%,21%,5.86% (active),24%,18%,41.2%,40.5,67.5%,49.5,23.9%,41.5%,53,89.6%
Cc1ccc(-c2nc(N3CCNCC3)c3oc(-c4ccc(C)cc4)nc3n2)cc1,99.2%,120%,50.9%,64.6,-30.4% (active),50.7%,101%,94.8%,-72.2% (active),-72.6% (active),-49.2% (active),-49.1% (active),-69% (active),78.4,11.9%,86.2,-77.1% (active),-94.6% (active),99.2,-28.9% (active)
C=C(C)[C@@H]1CC[C@]2(COC(C)=O)CC[C@]3(C)[C@H](CC[C@@H]4[C@@]5(C)CCCN(C(C)=O)C(C)(C)[C@@H]5CC[C@]43C)[C@@H]12,61.3%,90%,67.5%,77,90.3%,27.9%,24.3%,108%,59.9%,-9.89% (active),-35.6% (active),-6.5% (active),48.6%,59.2,50.7%,111,57.6%,88.3%,73.3,66.9%
COc1ccc(NC(=O)Nc2ccc(OCCCCCC(=O)NO)cc2)cc1,79.9%,121%,97%,87.4,89.3%,107%,93.5%,85.2%,85.6%,85.6%,71.6%,97.8%,87.8%,113,122%,97.1,115%,103%,94.1,99.6%
CCN1CCN(C(=O)[C@]23CC[C@@H](C)[C@H](C)[C@@H]2C2=CC[C@@H]4[C@@]5(C)C/C(=C/c6cccnc6)C(=O)C(C)(C)[C@@H]5CC[C@@]4(C)[C@]2(C)CC3)CC1,28.3%,41.5%,29.6%,10.5,43.1%,20.7%,39.8%,43.8%,8.77% (active),2.7% (active),-4.44% (active),-15.2% (active),32.6%,56.7,26.7%,54.3,50.9%,25.9%,25.2,26.7%
O=C1/C=C/[C@@H](O)[C@@H]2C[C@@H](O)C[C@H]2/C=C/CCC[C@H](CCO)O1,-20.3% (active),9.95% (active),10.5%,18.1,-30.4% (active),5.87% (active),1.05% (active),-33.3% (active),18.8%,15.1%,9.21% (active),14.7%,11%,16.1,27.8%,30.8,17.9%,-46.9% (active),29.4,5.98% (active)
COc1cccc(/C=N/NC(=O)c2ccccc2N2CCCC2)c1O,-7.25% (active),41.7%,78.8%,30.4,74.9%,31.1%,0.778% (active),67.1%,-14% (active),30.7%,77.4%,-1.83% (active),54.9%,57.9,18%,63.6,-24.3% (active),-4.45% (active),87.3,13.6%
COc1cc(C(=O)n2nc(N3CCOCC3)c3cc(-n4cccc4)ccc32)cc(OC)c1OC,92.1%,60.6%,69%,32.9,88.4%,49.8%,60.6%,0.812% (active),36.4%,33.1%,6.85% (active),42.6%,64%,98.3,68.5%,72.5,68%,87.3%,68.5,68.5%
COC(=O)c1c2c(c(C)[n+]([O-])c1C)C(=O)C(NCc1ccc(OC)cc1)=CC2=O,62.3%,55%,0.985% (active),65.3,102%,40.1%,48.5%,113%,20.7%,0.904% (active),9.98% (active),23.6%,-15.2% (active),53,-39.2% (active),99.2,8.2% (active),-18.6% (active),84.8,10.1%
CNC(=O)c1cc(Oc2cccc3nc(NC(=O)Nc4cc(C(F)(F)F)ccc4Cl)ccc23)ccn1,119%,99.5%,93.5%,105,111%,101%,85.8%,109%,80.8%,89.5%,48.2%,78.8%,78%,98.7,-10.5% (active),115,108%,95.4%,76.4,93.8%
C=Cc1cnc(Nc2ccc(OC)cc2)nc1NCCCNC(=O)C1CCC1,87%,56.8%,20.6%,10.2,26%,41.5%,14.4%,47.3%,28%,24%,9.88% (active),43.8%,49.2%,48,46.4%,20.4,44.6%,48.2%,18.7,53.5%
COc1ccc2cc(-c3ccnc4c(N=Nc5ccc(Cl)cc5)c(N)nn34)ccc2c1,118%,114%,100%,77.7,102%,100%,92.2%,97.2%,91.6%,100%,95.2%,94.9%,93.9%,99.7,116%,93.7,102%,105%,92.9,94.5%
C=C1C(=O)O[C@H]2[C@H]1CC/C(COC(=O)c1ccc(C(=O)O)s1)=C\CC[C@@]1(C)O[C@@H]21,49.5%,34.2%,-8.57% (active),29,13.1%,17.4%,8.39% (active),104%,-28.7% (active),-7% (active),-12.8% (active),-25.9% (active),17.9%,48.6,35.2%,96.6,-26.8% (active),0.215% (active),37.6,42%
CC(=O)/C(=C/c1ccc([N+](=O)[O-])cc1)C(=O)c1ccccc1,89.4%,101%,91.6%,69.1,87.8%,83.8%,96.3%,112%,33.7%,21.4%,-0.146% (active),8.32% (active),94.4%,112,93.7%,101,82.9%,96.5%,92.3,83.7%
